Experimental data from PubChem BioAssay.

Each compound was assayed against Carbonic anhydrase 2 (Homo sapiens) (UniProt P00918) (assay: CAII small-molecule binders, profiling panel, biochemical, small-molecule microarray, Alexa647-labelled CAII (AID 1122)). Details: CAII-A647 binding fluorescence, higher = more signal.

Compound	composite z-score
COC(=O)[C@@]1(Cc2ccc(OC)cc2)[C@H]2c3cc(C(=O)N(C)C)n(Cc4c(OC)[nH]cc(C)c4=O)c3C[C@H]2CN1C(=O)c1ccccc1	0.881
CC(C)NC(=O)[C@@H]1c2ccccc2C(=O)N(Cc2ccccc2)[C@H]1c1ccc(CO)cc1	0.706
O=C1C=CC(=O)[C@@H]2CC(COc3ccccc3)=C3[C@@H](CCc4ccccc4)OB(O)C[C@@H]3[C@H]12	-0.0292
C=CCC(OC(C)=O)[C@@H]1[C@@H](N(Cc2cccc3ccccc23)C(=O)c2cccc3ccccc23)c2cc(OCCCO)ccc2N1C(=O)c1ccc2ccccc2n1 (stereo partly specified)	-0.12
O=C1[C@]2(CO)C=C(Br)[C@@H](C[C@@H]2c2ccccc2)[C@@]12CO2	0.129
COCC1=C2[C@@H](CCc3ccccc3)OB(O)C[C@@H]2[C@@H]2C(=O)N(Cc3ccccc3)C(=O)[C@@H]2C1	0.404
CCOC(=O)C1=CC[C@@H](c2ccccc2)N(S(=O)(=O)c2ccc(C)cc2)[C@H]1C(=O)OCC	0.413
Cc1ccccc1C(O)C1C=CC2C(=O)N(C)C(=O)C2N1Nc1ccccc1 (stereo unspecified)	0.821
C=CCC(OC(C)=O)[C@@H]1[C@@H](N(Cc2ccc(-c3ccccc3)cc2)C(=O)Cc2ccc(OC)cc2)c2cc(OCCCO)ccc2N1C(=O)c1ccc2ccccc2n1 (stereo partly specified)	0.195
CCN(CC)c1ccc(N2CC=CC34O[C@@H]5C=CCCOC(=O)C5[C@H]3C(=O)N(CCCCCO)[C@@H]4C2=O)cc1 (stereo partly specified)	0.285
C[C@]1(C(=O)NCc2ccccc2)c2ccccc2C(=O)N(Cc2ccc(OC(F)(F)F)cc2)[C@H]1c1ccc(CO)cc1	0.681
